Source: PubChem
HepG2 tox = kills HepG2 cells in TGF-b inhibitor counter-screen | HepG2 CAGA-GFP viability, ATP luminescence, 18 h | Potency, µM (top dose mostly 46.1 µM), usual class: cytotoxic | 0.76% of 410,000 active
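HepG2 CAGA-GFP cells (1000/well, DMEM with 1% FBS) received compound, then TGF-beta at 500 pg/mL final, and were incubated 18 hours at 37 degrees C. Viability was read by CellTiter-Glo luminescence. Media-only wells were set as complete cell-killing and DMSO as no toxicity.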
TGFb SMAD3 inh = blocks TGF-b signaling; HepG2 CAGA-GFP TGF-b/SMAD3 reporter, GFP fluorescence, 18 h; TGF-beta stimulated, 500 pg/mL final; Potency, µM (highest dose often 46.1 µM), usual class: inhibitors; 1.2% of 410,000 active; also: nearly all actives have a fitted effect of over 65% in size
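First, reporter cells (HEPG2 CAGA-GFP) rested 2 h at 37 degrees C. Next, compounds were pinned in and TGF-beta added to 500 pg/mL final. After 18 h, GFP was imaged per cell and summed per well.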
TDP1 inh = blocks human tyrosyl-DNA phosphodiesterase 1; recombinant TDP1, AlphaScreen DNA substrate cleavage; Potency, µM (series often up to 130 µM), most hits filed as inhibitors; 0.28% of 350,000 active; also: nearly all actives have a fitted effect of over 40% in size
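E. coli-derived human Tdp1, 1 nM final. Cpd preinc 15 min RT; substrate 15 nM final, 5 min RT; AS bead mix 10 ug/ml final, 10 min RT. Signal loss = tyrosine-FITC cleavage. No-enzyme wells = max signal.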
IL1B secr inh = inhibitors of inflammasome signaling (IL-1 beta secretion) | THP-1 LPS/ATP IL-1B secretion, AlphaLISA, 16 h; hits give low values | activity change, % at 57.5 µM | 4.7% of 360,000 active | AID 743279; in the data active = activity change below about -50%; inconclusive = mostly about -30% to -49%
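Secreted IL-1B measured by AlphaLISA bead assay after 16 h compound exposure of THP-1 cells; compounds (final up to 57.5 uM) added 1 h before LPS (250 ng/mL) and ATP (1.25 mM) stimulation; lower signal means less secretion.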
DT40 TDP1 CPT = DT40-hTDP1 cell growth loss with CPT. chicken DT40 Tdp1-/-;hTDP1 cells + 20 nM CPT, ATP luminescence, 48 h. Potency, µM (doses to about 46.2 µM), hits mostly inhibitors. 12% of 420,000 active. AID 686979; also: nearly all actives have a fitted effect of over 55% in size
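Chicken DT40 Tdp1-/- cells complemented with human TDP1, 400 cells/well, exposed to compounds plus 20 nM camptothecin for at least 48 h at 37 C; viability read as ATP content by CellTiter-Glo luminescence.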
DT40 TDP1 no CPT = qHTS for Inhibitors of human tyrosyl-DNA phosphodiesterase 1 (TDP1): qHTS in cells in absence of CPT | DT40 Tdp1-/- hTDP1 cells, no CPT, ATP luminescence, 48 h | Potency, µM (top dose mostly 46.2 µM), usual class: inhibitors | 15% of 420,000 active; also: nearly all actives have a fitted effect of over 55% in size
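No-CPT arm: Tdp1-/-;hTDP1 DT40 cells (400/well) plus compounds, incubated ≥48 hr at 37 °C. Readout CellTiter-Glo luminescence.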
Of the large screens only hits and unclear results are named; the others gave an inactive call. In the library only some 18% were active in any assay of this set; here they are far more common. Unless noted, calls follow the shape of the dose curve; as a rule, active = well fitted curve in the direction sought with a large enough effect; inconclusive = small, poorly fitted or top-dose-only effect, or another doubt; inactive = no such curve, though single readings can be large; an effect the other way counts as inactive or inconclusive.

O=C(NCCc1ccco1)c1cc(COc2cccc(C(F)(F)F)c2)on1	IL1B secr inh -83.3, DT40 TDP1 CPT inconclusive, DT40 TDP1 no CPT inconclusive
COC(=O)CC1(C(=O)OC)Oc2ccc(Br)cc2C(=O)N1c1cccc(Cl)c1Cl (configuration not stated)	TGFb SMAD3 inh inconclusive, DT40 TDP1 CPT 3.7µM, DT40 TDP1 no CPT 6.5µM
CCCCCCCCCCOC(=O)Cn1c(COc2ccc(Cl)cc2)[n+](C)c2ccccc21	HepG2 tox 12.6µM, TGFb SMAD3 inh 12.6µM, IL1B secr inh -72.0, DT40 TDP1 CPT 4.11µM, DT40 TDP1 no CPT 4.61µM (no result: TDP1 inh)
CN1CCN(c2ccc(Cl)cc2NC(=O)c2cc(=O)[nH]c3ccccc23)CC1	DT40 TDP1 CPT inconclusive, DT40 TDP1 no CPT inconclusive
Cc1ccc2oc(C(=O)Nc3ccc(S(=O)(=O)N4CCCC(C)C4)cc3)cc(=O)c2c1 (configuration not stated)	DT40 TDP1 CPT 16µM, DT40 TDP1 no CPT 8.2µM (no result: IL1B secr inh)
CCOc1ccc(C(=O)NCCC2=CCCCC2)cc1OCC	none
Cc1ccc(N2C(=O)C(CN3CCOCC3)C2c2ccccc2)cc1 (configuration not stated)	DT40 TDP1 CPT inconclusive, DT40 TDP1 no CPT 15µM
CCCN1C(=O)/C(=C/c2ccc3c(c2)OCO3)NC1=S	none
O=C(c1ccoc1)N1CCN(c2cc(-c3ccccc3)nc3cc(-c4ccccc4)nn23)CC1	TGFb SMAD3 inh inconclusive, DT40 TDP1 CPT 18µM, DT40 TDP1 no CPT 16µM (no result: TDP1 inh)
COc1ccc(Cn2nnnc2C(c2ccccn2)N2CCN(c3cc(Cl)ccc3C)CC2)cc1 (configuration not stated)	TGFb SMAD3 inh inconclusive, IL1B secr inh inconclusive, DT40 TDP1 CPT 29µM, DT40 TDP1 no CPT inconclusive
Cc1ccc(-c2nnc(Nc3cccc(O)c3)c3ccccc23)cc1S(=O)(=O)N1CCN(C)CC1	DT40 TDP1 CPT inconclusive, DT40 TDP1 no CPT 18µM (no result: TDP1 inh, IL1B secr inh)
Cc1ccc(C(OCC(O)CN2CCCCC2)c2ccccc2)cc1 (configuration not stated)	IL1B secr inh inconclusive, DT40 TDP1 no CPT 23µM
CCCOc1ccc(C(=O)C(CN2CCCC2)c2ccccc2)cc1 (configuration not stated)	TGFb SMAD3 inh inconclusive, IL1B secr inh -103, DT40 TDP1 CPT 3.7µM, DT40 TDP1 no CPT 5.2µM
CCCCCCCCN1[C@@H](CC(C)=O)c2cc(C(F)(F)F)ccc2S1(=O)=O	TGFb SMAD3 inh inconclusive, DT40 TDP1 CPT inconclusive, DT40 TDP1 no CPT 13µM (no result: TDP1 inh)
CC(C)n1cc(C(=O)c2cc(Br)ccc2O)cc(C#N)c1=O	DT40 TDP1 CPT inconclusive, DT40 TDP1 no CPT 18.4µM
Cc1nn2c(N3CCN(C(=O)c4ccco4)CC3)cc(C(C)(C)C)nc2c1-c1ccccc1	DT40 TDP1 CPT inconclusive, DT40 TDP1 no CPT inconclusive
COc1ccc(C#Cc2c(C=O)n(C)c3ccccc23)cc1	TGFb SMAD3 inh inconclusive, DT40 TDP1 CPT inconclusive, DT40 TDP1 no CPT inconclusive (no result: TDP1 inh)
Cc1ccc(-c2nnc(Nc3ccc(F)cc3)c3ccccc23)cc1S(=O)(=O)N1CCN(C)CC1	TGFb SMAD3 inh inconclusive, DT40 TDP1 CPT inconclusive, DT40 TDP1 no CPT inconclusive (no result: TDP1 inh, IL1B secr inh)
CC(=O)Nc1ccc(C(=O)Nc2ccc3c(c2)OCCO3)cc1	none (no result: TDP1 inh)
O=C(CN1C2CCCC1CC(NC(=O)c1ccccc1)C2)Nc1ccccc1C(F)(F)F (configuration not stated)	DT40 TDP1 CPT inconclusive, DT40 TDP1 no CPT 16µM (no result: TDP1 inh)
CC(C)(C)OC(=O)N[C@@H](Cc1ccccc1)c1nnc(S(=O)(=O)Cc2ccccc2)o1	none (no result: HepG2 tox, TGFb SMAD3 inh, IL1B secr inh, DT40 TDP1 CPT, DT40 TDP1 no CPT)
O=c1c2ccccc2nc(-c2ccc(Br)cc2)n1Cc1ccccc1	TGFb SMAD3 inh inconclusive, DT40 TDP1 CPT 8.2µM, DT40 TDP1 no CPT 23.1µM
CCNC(=O)C1(C)CCN(C(=O)c2ccc(C#N)cc2)C1 (configuration not stated)	none (no result: TDP1 inh)
Cn1nnnc1Sc1ncnc2scc(-c3ccc(C(F)(F)F)cc3)c12	TGFb SMAD3 inh inconclusive (no result: IL1B secr inh, DT40 TDP1 CPT, DT40 TDP1 no CPT)
C/C(=N\NC(=O)c1cc(C2CC2)nc2ccccc12)c1ccc(O)cc1O	TGFb SMAD3 inh inconclusive, DT40 TDP1 CPT 6.5µM, DT40 TDP1 no CPT 5.2µM
Cc1ccc(NC(=O)c2ccc3c(c2)OCCO3)cc1C	IL1B secr inh -50, DT40 TDP1 no CPT inconclusive
